In PubChem BioAssay (Tox21):
Where “and” joins values, the source holds several entries; their conditions need not be identical. Equal values may be shown once. Results filed as inconclusive are left out. A call without a number means that no potency is given here. More than one record can exist for a structure, and the calls need not agree. Calls of active or inactive are those of the source. Unless noted, the call rests on the fitted dose curve; in most records, active means well fitted curve in the direction sought with a large enough effect in the repeat runs; inconclusive means weak or mixed curves; inactive means no such curve, though single readings can be large; an effect the other way counts as inactive or inconclusive.

How the values were obtained:
[1] = qHTS assay to identify small molecule antagonists of the thyroid receptor (TR) signaling pathway - cell viability counter screen (AID 743064); further: nearly all actives have a fitted effect of over 50% in size; further: potency means the concentration at half of the fitted maximal effect
Summary of the method: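 In rat pituitary GH3.TRE-Luc reporter cells co-exposed to compound and 1 nM T3 for 23.5 h, cytotoxicity was assessed with CellTiter-Fluor in the same wells, read by fluorescence.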

[2] = system: thyroid hormone receptor (rat, GH3 cells); experiment: qHTS assay to identify small molecule agonists of the thyroid receptor (TR) signaling pathway (AID 743066; calls by dose curve)
[3] = molecular target: Estrogen receptor (Homo sapiens) (UniProt P03372); experiment: qHTS assay to identify small molecule antagonists of the estrogen receptor alpha (ER-alpha) signaling pathway (AID 743069; active means well fitted curve in the direction sought with a large enough effect in the signal ratio in the repeat runs, not every such curve was filed as active; the % refers to the signal ratio)
Chain of Estrogen receptor (Homo sapiens) (P03372 whole entry, looked up): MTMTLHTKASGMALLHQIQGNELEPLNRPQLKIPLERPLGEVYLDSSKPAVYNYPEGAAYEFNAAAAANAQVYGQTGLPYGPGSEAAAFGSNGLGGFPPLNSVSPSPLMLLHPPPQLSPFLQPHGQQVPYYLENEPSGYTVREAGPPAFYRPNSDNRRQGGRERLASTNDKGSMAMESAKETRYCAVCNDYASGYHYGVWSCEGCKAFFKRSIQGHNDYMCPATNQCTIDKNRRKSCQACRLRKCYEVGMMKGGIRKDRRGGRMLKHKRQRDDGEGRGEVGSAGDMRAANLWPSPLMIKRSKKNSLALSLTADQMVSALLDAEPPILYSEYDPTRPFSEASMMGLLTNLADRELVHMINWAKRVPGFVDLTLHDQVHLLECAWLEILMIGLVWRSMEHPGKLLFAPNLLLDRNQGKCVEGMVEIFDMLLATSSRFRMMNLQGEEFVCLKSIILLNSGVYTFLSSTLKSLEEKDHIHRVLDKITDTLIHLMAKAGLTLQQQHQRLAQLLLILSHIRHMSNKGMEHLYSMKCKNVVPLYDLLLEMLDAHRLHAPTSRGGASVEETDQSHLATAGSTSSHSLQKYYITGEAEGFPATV
Summary of the method: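 ER-alpha-UAS-bla GripTite HEK293 line; 2% charcoal-stripped FBS overnight; plated, 4 hr 37C/5% CO2; cpd in DMSO + 17beta-estradiol, 18 hr 37C; LiveBLAzer B/G FRET substrate 2 hr RT; fluorescence intensity.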

[4] = qHTS assay to identify small molecule antagonists of the estrogen receptor alpha (ER-alpha) signaling pathway - cell viability counter screen (AID 743074; calls by dose curve;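 further: HEK293 cells carrying ER-alpha-UAS-bla reporter stimulated with 17beta-estradiol; nearly all actives have a fitted effect of over 45% in size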; further: potency means the concentration at half of the fitted maximal effect)
[5] = molecular target: Estrogen receptor (Homo sapiens) (UniProt P03372); experiment: qHTS assay to identify small molecule agonists of the estrogen receptor alpha (ER-alpha) signaling pathway (AID 743075; calls by dose curve;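 further: HEK293 GripTite cells with ER-alpha and UAS-driven beta-lactamase reporter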)
[6] = molecular target: Estrogen receptor (Homo sapiens) (UniProt P03372); experiment: qHTS assay to identify small molecule agonists of the estrogen receptor alpha (ER-alpha) signaling pathway using the BG1 cell line (AID 743079); further: nearly all actives have a fitted effect of over 20% in size
[7] = qHTS assay to identify small molecule antagonists of the estrogen receptor alpha (ER-alpha) signaling pathway using the BG1 cell line (AID 743080; calls by dose curve;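 further: BG1 cells stimulated with 17beta-estradiol alongside compound; series mostly up to about 70 µM; nearly all actives have a fitted effect of over 25% in size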)
Summary of the method: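 Luciferase inhibition measured with ONE-Glo after 30 min at RT in BG1Luc4E2 cells given test compounds and 17beta-estradiol for 21.5 h at 37 C; CellTiter-Fluor viability read in the same wells beforehand.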

[8] = qHTS assay to identify small molecule antagonists of the estrogen receptor alpha (ER-alpha) signaling pathway using the BG1 cell line - cell viability counter screen (AID 743081);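 further: compound given together with 17beta-estradiol as the ER stimulus; nearly all actives have a fitted effect of over 45% in size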; further: potency means the concentration at half of the fitted maximal effect; on activity change, negative = cytotoxicity: series mostly up to about 70 µM
Aromatase (Homo sapiens) = Aromatase (Homo sapiens) (UniProt P11511); experiment: qHTS assay to identify aromatase inhibitors (AID 743083); further: nearly all actives have a fitted effect of over 55% in size; further: potency means the concentration at half of the fitted maximal effect; on activity, negative = inhibition: series mostly up to about 70 µM
Chain of Aromatase (Homo sapiens) (P11511 whole entry, looked up): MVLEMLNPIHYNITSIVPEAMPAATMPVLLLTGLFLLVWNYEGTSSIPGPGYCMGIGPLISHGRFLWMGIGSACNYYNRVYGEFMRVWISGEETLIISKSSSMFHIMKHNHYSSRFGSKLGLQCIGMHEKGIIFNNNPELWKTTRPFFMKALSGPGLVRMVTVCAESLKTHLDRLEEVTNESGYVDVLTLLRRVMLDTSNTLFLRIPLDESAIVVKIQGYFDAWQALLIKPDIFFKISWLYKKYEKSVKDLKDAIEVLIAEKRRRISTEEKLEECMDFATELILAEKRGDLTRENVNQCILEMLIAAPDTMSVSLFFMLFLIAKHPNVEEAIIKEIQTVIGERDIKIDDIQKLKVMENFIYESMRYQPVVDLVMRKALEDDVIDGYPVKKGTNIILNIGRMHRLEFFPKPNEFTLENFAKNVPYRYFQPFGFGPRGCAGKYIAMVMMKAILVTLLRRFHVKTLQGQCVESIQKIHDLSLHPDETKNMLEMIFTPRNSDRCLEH

[9] = qHTS assay to identify aromatase inhibitors - cell viability counter screen (AID 743084);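 further: cells stimulated with testosterone during compound exposure; nearly all actives have a fitted effect of over 55% in size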; further: potency means the concentration at half of the fitted maximal effect
[10] = molecular target: Aryl hydrocarbon receptor (Homo sapiens) (UniProt P35869); experiment: qHTS assay to identify small molecule that activate the aryl hydrocarbon receptor (AhR) signaling pathway (AID 743085);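 further: HG2L7.5c1 human HepG2 liver cells with stably integrated DRE-driven firefly reporter; series mostly up to about 70 µM; nearly all actives have a fitted effect of over 15% in size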
Chain of Aryl hydrocarbon receptor (Homo sapiens) (P35869 whole entry, looked up): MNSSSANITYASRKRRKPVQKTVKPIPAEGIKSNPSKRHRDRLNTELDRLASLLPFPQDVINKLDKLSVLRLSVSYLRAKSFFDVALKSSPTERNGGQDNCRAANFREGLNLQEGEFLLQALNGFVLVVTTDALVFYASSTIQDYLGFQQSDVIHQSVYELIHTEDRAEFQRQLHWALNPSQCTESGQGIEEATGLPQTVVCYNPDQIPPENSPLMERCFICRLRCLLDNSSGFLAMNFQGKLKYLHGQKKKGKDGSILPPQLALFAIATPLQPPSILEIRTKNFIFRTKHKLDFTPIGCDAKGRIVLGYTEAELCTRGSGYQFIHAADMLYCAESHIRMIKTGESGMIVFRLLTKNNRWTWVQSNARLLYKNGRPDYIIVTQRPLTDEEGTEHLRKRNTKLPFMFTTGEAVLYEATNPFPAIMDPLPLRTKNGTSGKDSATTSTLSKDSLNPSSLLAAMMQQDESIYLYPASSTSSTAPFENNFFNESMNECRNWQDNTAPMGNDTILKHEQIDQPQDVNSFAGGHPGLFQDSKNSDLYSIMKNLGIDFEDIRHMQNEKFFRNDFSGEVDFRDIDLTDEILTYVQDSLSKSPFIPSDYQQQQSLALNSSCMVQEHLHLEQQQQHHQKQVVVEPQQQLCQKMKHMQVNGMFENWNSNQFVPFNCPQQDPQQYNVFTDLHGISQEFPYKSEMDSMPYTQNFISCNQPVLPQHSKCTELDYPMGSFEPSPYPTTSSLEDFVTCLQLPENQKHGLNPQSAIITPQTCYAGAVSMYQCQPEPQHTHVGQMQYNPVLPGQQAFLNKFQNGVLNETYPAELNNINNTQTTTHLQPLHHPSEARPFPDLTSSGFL
Summary of the method: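 AhR agonist activity is inferred from enhanced light output of a DRE-controlled firefly luciferase reporter in HepG2 cells, measured with ONE-Glo following 24 h treatment at 37C.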

[11] = qHTS assay to identify small molecule that activate the aryl hydrocarbon receptor (AhR) signaling pathway - cell viability counter screen (AID 743086); further: nearly all actives have a fitted effect of over 45% in size; further: potency means the concentration at half of the fitted maximal effect;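 on viability change, negative = cytotoxic: HepG2 liver cells carrying the AhR DRE luciferase reporter; series mostly up to about 70 µM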
Summary of the method: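 Cytotoxicity counter screen: CellTiter-Fluor signal (30 min, 37 C) in 4000 HepG2 cells/well carrying the DRE-luciferase reporter, following 24 h compound exposure at 37 C.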

[12] = molecular target: Peroxisome proliferator-activated receptor gamma (Homo sapiens) (UniProt P37231); experiment: qHTS assay to identify small molecule agonists of the peroxisome proliferator-activated receptor gamma (PPARg) signaling pathway (AID 743094; active means well fitted activation curve with a large enough effect in the signal ratio in the repeat runs, not every such curve was filed as active; the % refers to the signal ratio; further: potency means the concentration at half of the fitted maximal effect)
Chain of Peroxisome proliferator-activated receptor gamma (Homo sapiens) (P37231 whole entry, looked up): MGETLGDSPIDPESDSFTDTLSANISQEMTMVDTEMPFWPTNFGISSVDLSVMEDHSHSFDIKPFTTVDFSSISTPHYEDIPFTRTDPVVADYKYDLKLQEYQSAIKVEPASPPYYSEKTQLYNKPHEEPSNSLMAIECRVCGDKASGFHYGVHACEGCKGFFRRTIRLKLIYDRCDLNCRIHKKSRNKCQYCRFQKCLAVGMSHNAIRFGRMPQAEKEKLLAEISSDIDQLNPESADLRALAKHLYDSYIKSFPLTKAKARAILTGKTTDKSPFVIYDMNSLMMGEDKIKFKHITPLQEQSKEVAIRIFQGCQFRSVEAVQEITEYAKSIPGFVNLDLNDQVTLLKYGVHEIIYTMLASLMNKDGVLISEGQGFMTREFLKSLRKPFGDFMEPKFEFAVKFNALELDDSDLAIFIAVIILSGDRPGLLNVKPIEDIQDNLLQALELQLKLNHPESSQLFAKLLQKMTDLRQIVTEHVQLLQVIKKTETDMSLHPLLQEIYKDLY
Summary of the method: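 Compounds dissolved in DMSO were added to PPARg UAS-bla HEK293H cells for 17 h at 37C, and reporter expression was quantified by fluorescence intensity after 1 h with LiveBLAzer B/G FRET substrate.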

[13] = molecular target: Peroxisome proliferator-activated receptor gamma (Homo sapiens) (UniProt P37231); experiment: qHTS assay to identify small molecule antagonists of the peroxisome proliferator-activated receptor gamma (PPARg) signaling pathway (AID 743191; calls by dose curve; further: series mostly up to about 63 µM; nearly all actives have a fitted effect of over 30% in size)
Summary of the method: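 Beta-lactamase reporter under UAS control in HEK293H PPARg-bla cells; compound treatment 17 h at 37C. Read-out: fluorescence intensity after 1 h room-temperature incubation with LiveBLAzer B/G FRET substrate.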

[14] = qHTS assay to identify small molecule antagonists of the peroxisome proliferator-activated receptor gamma (PPARg) signaling pathway - cell viability counter screen (AID 743194); further: nearly all actives have a fitted effect of over 55% in size; further: potency means the concentration at half of the fitted maximal effect
Summary of the method: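 Viability was measured as CellTiter-Glo luminescence in GeneBLAzer PPARg UAS-bla HEK293H cells. These cells had been exposed 17 h at 37 C to compounds together with rosiglitazone at 50 nM final, with the beta-lactamase readout taken in the same wells.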

[15] = qHTS assay for small molecule agonists of the antioxidant response element (ARE) signaling pathway (AID 743202; active means well fitted activation curve with a large enough effect in the signal ratio in the repeat runs, not every such curve was filed as active; the % refers to the signal ratio)
Summary of the method: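 Quantitative high-throughput format in HepG2 cells bearing an integrated ARE-beta-lactamase reporter. Compound exposure lasted 16 h at 37 C, and fluorescence was read 2 h after adding LiveBLAzer B/G substrate at room temperature.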

[16] = qHTS assay for small molecule agonists of the antioxidant response element (ARE) signaling pathway - cell viability counter screen (AID 743203; calls by dose curve; further: nearly all actives have a fitted effect of over 55% in size; further: potency means the concentration at half of the fitted maximal effect)
Summary of the method: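 Following 16 hrs of compound treatment at 37C, HepG2 cells with an ARE-controlled beta-lactamase gene were lysed with CellTiter-Glo. Luminescence was read after 30 min at room temperature.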

[17] = qHTS assay for small molecule activators of the heat shock response signaling pathway - cell viability counter screen (AID 743209); further: nearly all actives have a fitted effect of over 50% in size
Summary of the method: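 Readout: CellTiter-Glo luminescence, 30 min at room temperature. System: HSE-bla HeLa cells, 1500/well, plated overnight. Treatment: compounds in DMSO, 5 h at 37 C.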

[18] = qHTS assay for small molecule activators of the heat shock response signaling pathway (AID 743210; active means well fitted activation curve with a large enough effect in the signal ratio in the repeat runs, with a control signal flat, not every such curve was filed as active; the % refers to the signal ratio;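 further: HeLa cells with beta-lactamase reporter driven by heat shock elements; series mostly up to about 63 µM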)
Summary of the method: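 HeLa HSE-bla cells, overnight plating; cpd in DMSO 5 h, 37 C; LiveBLAzer B/G FRET substrate 2.5 h RT; fluorescence intensity read.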

[19] = qHTS assay to identify small molecule antagonists of the thyroid receptor (TR) signaling pathway (AID 743065); further: nearly all actives have a fitted effect of over 55% in size; further: potency means the concentration at half of the fitted maximal effect; on activity, negative = inhibition: series mostly up to about 70 µM
Summary of the method: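 Antagonism measured as loss of luciferase signal in GH3 cells stably carrying a TRE-luciferase reporter, co-treated with compound and T3 (1 nM final) for 23.5 h at 37 C. Viability was read in the same well by CellTiter-Fluor.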

## C=C(C)C1CC=C(C)C(OC(C)=O)C1 (stereo not given)
[1]
  Potency: inactive
[2]
  Potency: inactive
[3]
  Potency: inactive
[4]
  Potency: inactive
[5]
  Potency: inactive
[6]
  Potency: inactive
[7]
  Potency: inactive
[8]
  Potency: inactive
Aromatase (Homo sapiens)
  Potency: inactive
[9]
  Potency: inactive
[10]
  Potency: inactive
[11]
  Potency: inactive
[12]
  Potency: inactive
[13]
  Potency: inactive
[14]
  Potency: inactive
[15]
  Potency: inactive
[16]
  Potency: inactive
[17]
  Potency: inactive
[18]
  Potency: inactive

## CCCCCCC(O)CCCCCCCCCCC(=O)O (stereo not given)
[1]
  Potency: inactive
[19]
  Potency: inactive
[2]
  Potency: inactive
Aromatase (Homo sapiens)
  Potency: inactive
[9]
  Potency: inactive
[10]
  Potency: inactive
[11]
  Potency: inactive
[14]
  Potency: 21.9 µM (active)
[17]
  Potency: inactive
[18]
  Potency: inactive

## CN(C)c1ccc(C(=C2C=CC(=[N+](C)C)C=C2)c2ccccc2)cc1
[1]
  Potency: 7.5 µM (active) and 68.6 nM (active)
[19]
  Potency: 6.68 µM (active) and 48.6 nM (active)
[2]
  Potency: inactive
[4]
  Potency: 1.1 µM (active)
[8]
  Potency: inactive and 9.69 µM (active)
Aromatase (Homo sapiens)
  Potency: 243 nM (active)
[9]
  Potency: 1.93 µM (active)
[10]
  Potency: inactive
[11]
  Potency: inactive and 1.93 µM (active)
[12]
  Potency: 26.8 µM (active)
[14]
  Potency: 61.7 nM (active) and 668 nM (active)
[16]
  Potency: 545 nM (active) and 2.98 µM (active)

## NC(Cc1ccc(Cl)cc1)C(=O)O (stereo not given)
[1]
  Potency: inactive
[19]
  Potency: inactive
[2]
  Potency: inactive
[4]
  Potency: inactive
[8]
  Potency: inactive
Aromatase (Homo sapiens)
  Potency: inactive
[9]
  Potency: inactive
[10]
  Potency: inactive
[11]
  Potency: inactive
[13]
  ratio activity, negative = inhibition: -10.6% [at 0.55 µM] (inactive)
[14]
  activity change, negative = cytotoxicity: 2.82% [at 0.55 µM] (inactive)
[16]
  viability change, negative = cytotoxic: 0.376% [at 0.756 µM] (inactive)
[18]
  activation: 1.36% [at 0.55 µM] (inactive)

## CNCCC(Oc1ccc(C(F)(F)F)cc1)c1ccccc1 (stereo not given)
[1]
  Potency: 11.9 µM (active) and 9.56 µM (active)
[19]
  Potency: 11.9 µM (active) and 15.2 µM (active)
[4]
  Potency: inactive and 48.4 µM (active)
[8]
  Potency: inactive
Aromatase (Homo sapiens)
  Potency: 47900 nM (active)
[9]
  Potency: inactive and 47.9 µM (active)
[10]
  Potency: inactive
[11]
  Potency: inactive and 60.3 µM (active)
[14]
  Potency: 48.4 µM (active)
[16]
  Potency: 17 µM (active)

## CCCCCCCCCCCC[N+](C)(C)C
[1]
  Potency: 17.2 µM (active) and 13.7 µM (active) and 15.4 µM (active)
[19]
  Potency: 9.66 µM (active) and 6.86 µM (active) and 7.7 µM (active)
[4]
  Potency: inactive and 54.9 µM (active)
[8]
  Potency: 60.9 µM (active)
Aromatase (Homo sapiens)
  Potency: 24.3 µM (active) and 17.2 µM (active) and 21.7 µM (active)
[9]
  Potency: inactive
[10]
  Potency: inactive
[11]
  Potency: inactive
[12]
  Potency: inactive
[13]
  Potency: inactive
[16]
  Potency: inactive and 48.6 µM (active) and 61.1 µM (active)
[18]
  Potency: inactive

## Cc1ccnc2c1NC(=O)c1cccnc1N2C1CC1
[1]
  Potency: inactive
[19]
  Potency: inactive
[2]
  Potency: inactive
[4]
  Potency: inactive
[8]
  Potency: inactive
Aromatase (Homo sapiens)
  Potency: inactive
[9]
  Potency: inactive
[10]
  Potency: inactive
[11]
  Potency: inactive
[12]
  Potency: inactive
[13]
  Potency: inactive
[14]
  Potency: inactive
[15]
  Potency: inactive
[16]
  Potency: inactive
[17]
  Potency: inactive
[18]
  Potency: inactive

## O=C(O)CCc1ccccc1
[1]
  Potency: inactive
[19]
  Potency: inactive
[2]
  Potency: inactive
[4]
  Potency: inactive
[8]
  Potency: inactive
[11]
  Potency: inactive
[17]
  Potency: inactive
[18]
  Potency: inactive
